# Results filed as inconclusive are left out. The source made the active and inactive calls. Calls come from the whole dose curve; as a rule, active = well fitted cell-killing curve with a large enough effect; inconclusive = small, poorly fitted or top-dose-only effect, or effect the other way; inactive = no such curve, though single readings can be large or run the other way.
# Assay: Viability qHTS for spleen associated tyrosine kinase inhibitor (SYKi) drug resistant MV4-11 cells (AID 1963824); note: nearly all actives have a fitted effect of over 35% in size
# Details: SYKi-resistant MV4-11 viability, CellTiter-Glo, 72 h; series mostly up to 45 µM; viability, % of control: at the top concentration
# Procedure, shortened: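 CellTiter-Glo luminescence, read 10 min after reagent addition, reports viability after a 72 hr compound exposure. Cells are an MV4-11 line made resistant to SYK inhibition, seeded at 500 per well onto compound-containing plates.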
# Potency is the fitted concentration of half-maximal effect.
Structure (SMILES),"viability, % of control",Potency
CC1CCC2C(C(=O)O)=CC3(O)CC(C)(C)CC123 (stereo not given),72.4% (inactive),
C=C1C(=O)O[C@H]2C1CCC(C)=C1C(=O)C=C(C)[C@@]12O (stereo not given in full),,8.2 µM (active)
CC1(C)CC[C@]2(C(=O)O[C@@H]3O[C@H](CO)[C@@H](O)[C@H](O)[C@H]3O)CC[C@]3(C)C(=CCC4[C@@]5(C)CC[C@H](O[C@@H]6O[C@H](C(=O)O)[C@@H](O)[C@H](O[C@@H]7O[C@H](CO)[C@H](O)[C@H](O)[C@H]7O)[C@H]6O)C(C)(C)C5CC[C@]43C)C2C1 (stereo not given in full),106% [at 9.25 µM] (inactive),
Cc1c(Cl)cccc1S(=O)(=O)Nc1nc(NCCc2ccccc2)nc2c1CN(Cc1ccccc1)CC2,,13 µM (active)
CC1(C)C[C@@H]2[C@H](C1)[C@@]1(C)C[C@]13C(O)OC[C@]3(O)[C@H]2O (stereo not given in full),69.1% (inactive),
C=C1C(=O)OC2C1CCC1(C)C(O)CCC(=C)C21 (stereo not given),,4.61 µM (active)
COC(=O)[C@]12C(=O)C(C)=C(O)[C@@]1(C)C(C)=CC1[C@@]34CC[C@@H](OC(C)=O)C(C)(C)C3[C@H](C[C@]12C)OC4=O (stereo not given in full),101% [at 17.3 µM] (inactive),
CC(C)(Cc1ccccc1)NCC(O)c1ccc(O)c(NS(C)(=O)=O)c1 (stereo not given),59.2% (inactive),
CC1OC(OCC2OC(OC3CCC4(C)C(CCC5(C)C4CC=C4C6CC(C)(C)CCC6(C(=O)OC6OC(CO)C(O)C(O)C6O)CCC45C)C3(C)CO)C(O)C(O)C2O)C(O)C(O)C1O (stereo not given),96.2% [at 9.25 µM] (inactive),
Cc1ccccc1NC(=O)Nc1ccc(CC(=O)N(C)[C@@H](CC(C)C)C(=O)NCC[C@H](NC(=O)[C@@H]2CCCN2S(=O)(=O)c2cc(Cl)cc(Cl)c2)C(=O)O)cc1,93.9% [at 17.3 µM] (inactive),

# Reference: PubChem BioAssay (NCATS)
